High-throughput results (PubChem BioAssay)
MCL1 BIM primary: disrupts human MCL1 binding to BIM-BH3 peptide; actives 0.68% (n = 320,000); GST-MCL1 / FITC-Bim-BH3 fluorescence polarization; inhibition, % at 10.9 µM;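 active means inhibition above the mean inhibition of all tested compounds plus 3 SD, set per campaign, cut at about 40% in these data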;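 further: higher means more loss of mP so more displacement of Bim peptide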
Target sequence (Q07820 whole entry, looked up): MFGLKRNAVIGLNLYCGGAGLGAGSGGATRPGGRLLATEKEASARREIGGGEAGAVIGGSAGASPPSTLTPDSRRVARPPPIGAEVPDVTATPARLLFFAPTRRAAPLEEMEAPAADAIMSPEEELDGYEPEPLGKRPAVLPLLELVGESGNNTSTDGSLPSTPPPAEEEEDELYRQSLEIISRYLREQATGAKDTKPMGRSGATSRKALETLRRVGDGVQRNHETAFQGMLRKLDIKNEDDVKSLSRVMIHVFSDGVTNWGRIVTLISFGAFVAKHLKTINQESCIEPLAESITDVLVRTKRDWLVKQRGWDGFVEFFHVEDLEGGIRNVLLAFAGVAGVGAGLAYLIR
EBV gp42 inh: EBV gp42 inhibition. Q1HVG2. Fluorescence polarization binding assay, mP read-out. inhibition, % (tested at 21.74 µM). actives 0.42% (n = 220,000). AID 1085; in the data active means inhibition above about 50%
MEX-5 binding: C. elegans MEX-5 TCR-2 RNA binding activity | Q9XUB2 | MEX-5/FITC-TCR2 RNA binding, fluorescence polarization; stronger effect = lower value | activity score (negative = inhibition of binding), % at 10 µM | actives 0.38% (n = 300,000);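 active means inhibition past about -25% in most replicates, and total fluorescence under double the plate's negative control median, limit read from the data; inconclusive means replicates evenly split on the limit, or fluorescence at least double controls; inactive means too little inhibition in most replicates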
GLD-1 TGE inh: GLD-1-TGE RNA interaction inhibition (C. elegans); Q17339; purified GLD-1 + fluorescein TGE RNA, fluorescence polarization; inhibition, % at 5.96 µM; actives 0.44% (n = 320,000); AID 2280;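 active means percent inhibition above a per-plate cutoff, the plate mean of test compounds plus 3 SD, cut at about 30% in these data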
Bcl-xL primary: blocks human Bcl-xL binding to Bim BH3 peptide. Q07817. GST-Bcl-xL / FITC-Bim BH3 peptide fluorescence polarization. inhibition, % at 10.9 µM. actives 0.7% (n = 320,000);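 active means inhibition above the mean of all tested compounds plus 3 SD, cutoff set per campaign, cut at about 30% in these data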;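 further: inhibitors lower millipolarization by displacing the labeled peptide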
Target sequence (Q07817 whole entry, looked up): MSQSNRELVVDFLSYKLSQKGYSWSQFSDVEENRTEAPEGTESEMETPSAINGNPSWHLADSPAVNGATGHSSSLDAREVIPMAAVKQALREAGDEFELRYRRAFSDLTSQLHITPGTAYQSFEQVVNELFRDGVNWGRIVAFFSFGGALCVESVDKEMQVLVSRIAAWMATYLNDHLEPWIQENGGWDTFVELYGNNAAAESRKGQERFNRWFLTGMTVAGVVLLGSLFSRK
Of the large screens only hits and unclear results are named; the others gave an inactive call. A selection: hits, their analogues and other compounds. The true share with any hit is near 1.3%.

CC(=O)N(Cc1ccccc1)c1ncc2c(n1)c(=O)c(C#N)c1ccccn12	MCL1 BIM primary 45.0, Bcl-xL primary 33.7
Cc1cc2n(n1)C(c1c[nH]c3ccccc13)Nc1ccccc1-2 (stereo unspecified)	MEX-5 binding -32.0
CC(C)(CCl)C(=O)Nc1ccc(OC(F)(F)F)cc1	EBV gp42 inh 61.1
Cc1ccc(NC(=O)CCn2c(=O)c3cccn3c3ccccc32)cc1C	none (no result: EBV gp42 inh)
CC(=O)N(Cc1c(C#N)c2ccccc2n1C)c1ccccc1	none
CCOC(=O)c1c(-c2ccccc2)csc1NC(=O)/C(C#N)=C/c1ccc(OC)c(OC)c1	MEX-5 binding -43
O=C1OC(/C(=C\Nc2ccc(F)cc2F)[N+](=O)[O-])c2ccccc21 (stereo unspecified)	none
O=C(NNC(=O)c1cc(Cl)ccc1O)c1cccc(S(=O)(=O)N2CCOCC2)c1	MEX-5 binding -27 (no result: EBV gp42 inh)
Cc1ccc(C(c2sc3ncnn3c2O)N2CC(C)CC(C)C2)cc1 (stereo unspecified)	Bcl-xL primary 55.5
Fc1ccccc1/C=N/Nc1ncnc2nc[nH]c12	EBV gp42 inh 59
Cc1ccc(/C=N/Nc2ncnc3nc[nH]c23)cc1	MEX-5 binding -26
COc1ccc(NC(=O)CSc2n[nH]c(CNc3cccc(C)c3)n2)cc1	none (no result: EBV gp42 inh)
COc1ccc(C2C=C(C34CC5CC(CC(C5)C3)C4)NC(=S)N2)cc1 (stereo unspecified)	none
O=C(O)c1cc(O)c2c(c1)[C@@H]([C@H]1c3cc(C(=O)O)cc(O)c3C(=O)c3c(O[C@@H]4O[C@H](CO)[C@@H](O)[C@H](O)[C@H]4O)cccc31)c1cccc(OC3O[C@H](CO)[C@@H](O)[C@H](O)[C@H]3O)c1C2=O (stereo partly specified)	MCL1 BIM primary 114, MEX-5 binding -100, Bcl-xL primary 97 (no result: EBV gp42 inh)
CN(CCc1ccccc1)C1CCCN(S(=O)(=O)c2cccc(F)c2)C1 (stereo unspecified)	none (no result: EBV gp42 inh)
CCc1ccc(S(=O)(=O)Nc2cc(SCC(=O)O)c(O)c3ccccc23)cc1	MEX-5 binding -52
CCc1noc(C)c1C(=O)NNC(=O)c1cc(OC)cc(OC)c1	none (no result: EBV gp42 inh, MEX-5 binding)
CCCn1c(=C(C#N)C#N)s/c(=C2\C=Cc3ccccc3N2CC)c1=O	EBV gp42 inh 53 (no result: MCL1 BIM primary, MEX-5 binding, GLD-1 TGE inh, Bcl-xL primary)
CCCC(C)C(=O)Nc1ccc(Cl)cn1 (stereo unspecified)	Bcl-xL primary 162
CCCN1C(=O)/C(=C/c2ccc(C)o2)SC1=Nc1ccc(OC)cc1	MEX-5 binding -71.6
CCOc1ccc(S(=O)(=O)N2CCOCC2)cc1NS(=O)(=O)c1ccc(OC)c([N+](=O)[O-])c1	none (no result: EBV gp42 inh)
CCN1C(=O)/C(=C\c2ccc(-c3ccc([N+](=O)[O-])cc3OC)o2)SC1=Nc1cccc(C(=O)O)c1	EBV gp42 inh 81 (no result: MCL1 BIM primary, GLD-1 TGE inh, Bcl-xL primary)
Cc1cc(C)cc(Nc2cc(=O)n(C3CCCCC3)c(=O)[nH]2)c1	none
COc1cccc(NC(=S)N(CCC(C)C)C2CCN(C(C)=O)CC2)c1	none (no result: EBV gp42 inh)
C=CCNC(=O)COC(=O)C1CCN(S(=O)(=O)c2ccc3c(c2)OCCO3)CC1	none (no result: EBV gp42 inh)
CC(C)OCC(O)CN1CCN(CCN2C(=O)c3cccc4cccc(c34)C2=O)CC1 (stereo unspecified)	MEX-5 binding -59 (no result: EBV gp42 inh)
O=C(/C=C/c1cccs1)N1CCC2(CC1)Oc1ccc(F)cc1C(=O)C21CC(c2ccc(Cl)cc2)=NO1 (stereo unspecified)	Bcl-xL primary 31
CCOCCCNc1nc2c(C)cccn2c(=O)c1/C=C1\SC(=S)N(CC(C)C)C1=O	EBV gp42 inh 104
COc1cccc(/C(O)=C/c2nc3ccc(C(=O)NCCc4ccc(Cl)cc4)cc3[nH]c2=O)c1	EBV gp42 inh 107, MEX-5 binding -49 (no result: MCL1 BIM primary, GLD-1 TGE inh, Bcl-xL primary)
Cc1ccccc1-n1c(=O)cc(NCC2CCCO2)[nH]c1=O (stereo unspecified)	Bcl-xL primary 36
CSc1ccccc1-c1nnc(-c2ccc(Cl)cc2Cl)o1	none
CCN(CC)c1nc2ccccc2nc1C(C#N)C(=O)NCCc1ccccc1 (stereo unspecified)	EBV gp42 inh 78, MEX-5 binding inconclusive
CC(C)CCn1cnc2c(oc3nc4c(cc32)CCCC4)c1=O	none
COc1cc(NCCCC(C)N)c2ncccc2c1 (stereo unspecified)	MEX-5 binding -25.8 (no result: MCL1 BIM primary, GLD-1 TGE inh, Bcl-xL primary)
N=C1/C(=C/c2ccc(-c3cccc(C(=O)O)c3)o2)C(=O)N=C2SC=C(c3ccccc3)N12	EBV gp42 inh 67
C/C(=N\NC(=O)c1ccccc1O)C1C(=O)c2ccccc2C1=O	none
O=C(c1ccco1)[C@@H]1[C@@H]2C(=O)N(c3ccc(F)cc3)C(=O)[C@@H]2C2c3ccccc3C=CN21 (stereo partly specified)	MCL1 BIM primary 81.7, EBV gp42 inh 53.6, GLD-1 TGE inh 68.7, Bcl-xL primary 77.6
CCOC(=O)CC(=O)CSc1nc(C)cc(-c2cccnc2)c1C#N	none
COC(=O)C1(C)NC(c2ccco2)C2C(=O)N(c3ccc(F)cc3)C(=O)C21 (stereo unspecified)	none
COc1ccc(C)cc1NC(=O)CCS(=O)(=O)c1cc2c(cc1Cl)NC(=O)CO2	none (no result: EBV gp42 inh)
Cc1ccc2[nH]c(=O)c3cc(C(=O)NCC4CCCO4)sc3c2c1 (stereo unspecified)	none
Cc1ccc(-c2cc(-c3ccc(C)o3)nc(N)c2C#N)cc1	MCL1 BIM primary 45, GLD-1 TGE inh 39, Bcl-xL primary 32
O=C(COc1ncnc2sccc12)N1CCN(C(=O)c2ccco2)CC1	none
Cc1cc[n+](-c2nc3ccccc3nc2[N-]S(=O)(=O)c2ccccc2)cc1	none
CC(CCc1ccccc1)NC(=O)C1CCN(C(=O)c2sccc2-n2cccc2)CC1 (stereo unspecified)	Bcl-xL primary 72
CCOc1ccc(S(=O)(=O)Nc2cc(SCC(=O)O)c(O)c3ccccc23)cc1	MEX-5 binding -51 (no result: MCL1 BIM primary, EBV gp42 inh, GLD-1 TGE inh, Bcl-xL primary)
O=C(NCC1CCCO1)C1CCCN(S(=O)(=O)c2ccc(Cl)cc2)C1 (stereo unspecified)	none (no result: EBV gp42 inh)
CCN1/C(=C/C(C)=C/c2sc3ccccc3[n+]2CC)Sc2ccccc21	GLD-1 TGE inh active, Bcl-xL primary 33
C(=N\NC(=Nc1ccccc1)c1ccccn1)/c1ccccn1	MEX-5 binding -54.0
Cc1nc2cc(N)ccc2n1C1CCCCC1	MEX-5 binding -39
Cn1c(=O)c(=O)n(C)c2cc(S(=O)(=O)CCC(=O)Nc3c(F)c(F)c(F)c(F)c3F)ccc21	none (no result: EBV gp42 inh)
N#Cc1c(Nc2ccccc2)c(/C=N/N=C/c2ccccc2)c[nH]c1=O	none
CNS(=O)(=O)c1cc2c3c(cccc3c1)C(=O)NC2=O	Bcl-xL primary 32
Cc1nc2cc(C(=O)O)ccc2n1C1CCCCC1	none
CCC1(C)Cc2ccccc2/C(=C/C(=O)N2CCCCC2)N1 (stereo unspecified)	Bcl-xL primary 31
CC(C)CC(=O)Nc1nnc(SCC(=O)NCC2CCCO2)s1 (stereo unspecified)	none (no result: EBV gp42 inh)
Cc1c(NC(=O)c2ccc(NS(=O)(=O)c3ccc(F)c(F)c3)cc2)c(=O)n(-c2ccccc2)n1C	none (no result: MCL1 BIM primary, EBV gp42 inh, MEX-5 binding, Bcl-xL primary)
C#CCN1C(=O)S/C(=C/C=C/c2ccc(N(C)C)cc2)C1=O	MCL1 BIM primary 44, Bcl-xL primary 55 (no result: MEX-5 binding)
CNc1oc(C)nc1S(=O)(=O)c1ccc(C)cc1	none
Cc1ccc(C(=O)Nc2ccnc(-c3ccncc3)n2)cc1	none
